# Screening data (PubChem)
# An excerpt weighted towards active compounds, which were near 4.2% of everything screened.
# NALP1 yeast inh: blocks the NALP1 inflammasome reconstituted in yeast; S. cerevisiae NALP1/ASC/caspase-1 growth, X-gal OD620, 72 h; inhibition, % at 10 µM; 280,000 compounds, 0.61% hits; AID 2071; in the data active = inhibition mostly above about 24%, no sharp cut-off; inactive = mostly below about 32%
# TIM10 inh: growth inhibitors of TIM10 yeast strain | S. cerevisiae TIM10 strain growth, BacTiter-Glo luminescence, 24 h | inhibition, % at 10 µM | 330,000 compounds, 1.4% hits | AID 463195;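 active = inhibition of 40% or more at the single tested concentration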;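 also: wild-type TIM10 isogenic control strain grown at permissive 25 °C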
# V-ATPase pHluor: regulators of yeast V-ATPase proton transport; S. cerevisiae, pHLuorin cytosolic pH fluorescence; response, % at 10 µM; AID 504577; 350,000 compounds, 0.37% hits; in the data active = response mostly above about 7.3%, no sharp cut-off; inactive = mostly below about 5.4%; also: actives read high
# tim10-1 inh: growth inhibitors of tim10-1 mutant yeast; S. cerevisiae tim10-1 ts strain growth, BacTiter-Glo, 24 h; inhibition, % at 20 µM; 330,000 compounds, 2.2% hits; AID 463190;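 active = inhibition of at least 40%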;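 also: mutant grown at 25 °C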
# tim23-1 inh: inhibits growth of tim23-1 mutant yeast; AID 463212; 330,000 compounds, 1.3% hits; inhibition, % at 20 µM; S. cerevisiae tim23-1 growth, BacTiter-Glo luminescence, 24 h;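 active = growth inhibition of the mutant yeast at or above 50%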;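 also: temperature-sensitive mutant grown at 25 °C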
# NLRP3 yeast inh: blocks the NALP3 inflammasome reconstituted in yeast | Yeast reconstituted NLRP3/ASC/caspase-1, beta-gal luminescence, 24 h | inhibition, % at 10 µM | 330,000 compounds, 0.39% hits;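 active = inhibition of 50% or more; inactive = inhibition below 50%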
# tim10-1 confirm: confirmation of tim10-1 mutant yeast growth inhibitors; shares compounds with tim10-1 inh; S. cerevisiae tim10-1 ts strain growth, BacTiter-Glo, 24 h; inhibition, % at 20 µM; 7,400 compounds, 56% hits; AID 463213;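 active = inhibition of yeast growth at or above a set limit in either of two repeat tests at 20 µM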;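 also: tim10-1 mutant grown at permissive 25 °C to find synthetic lethal compounds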
# A number is an active result; . = inactive; / = no result given.
SMILES,NALP1 yeast inh,TIM10 inh,V-ATPase pHluor,tim10-1 inh,tim23-1 inh,NLRP3 yeast inh,tim10-1 confirm
COc1ccc(Cl)c2c1[nH]c1nc(SCc3ccccn3)nnc12,.,.,.,42,.,.,.
Cc1ccc(Nc2nc(C)cc(C)c2C#N)c(C)c1,/,/,.,/,/,/,/
CS(=O)(=O)N(CC(=O)N1CCCC1)Cc1ccc(Cl)c(Cl)c1,.,.,.,.,.,.,/
CC(=O)N(c1ccccc1)C1CC(C)N(C(=O)c2ccccc2)c2ccccc21 (centres undefined),.,.,.,42,.,.,.
Cc1cc(C)nc(N2N=C(CSc3ccc(Cl)cc3)CC2=O)n1,.,.,.,45,.,.,.
CN(C(=O)Cn1cccc1C1=NC(c2ccccc2)CO1)c1ccccc1 (centres undefined),.,.,.,42,.,.,.
Cc1cccc(NC(=O)c2cnn(-c3ccccc3)c2C)c1C,.,.,.,.,.,.,/
CCS(=O)(=O)N1Cc2ccccc2CC1C(=O)NCC12CC3CC(CC(C3)C1)C2 (centres undefined),.,.,.,40,.,.,.
Cc1ccc(SCc2[nH]nc3c2C(C(C)C)C(C#N)=C(N)O3)cc1 (centres undefined),.,.,.,.,.,.,/
COc1ccc(NC(=O)c2cn(CCC#N)nc2-c2cccs2)cc1,/,.,.,41,.,.,.
COc1cc(/C=C/c2ccc3cccc(O)c3n2)c(Br)cc1O,.,.,.,47,.,.,46
CC(C)OC(=O)/C(C#N)=C/c1c[nH]c2ccccc12,.,.,.,41.7,.,.,.
Cc1ccc(-c2nc(COC(=O)C3=NN(c4ccccc4)C(=O)CC3)cs2)cc1,/,.,.,.,.,.,/
O=C(/C=C/c1ccccc1F)c1cccc([N+](=O)[O-])c1,.,.,.,51.4,.,.,47.9
COc1ccc(/C(N)=N/OC(=O)c2cccc([N+](=O)[O-])c2)cc1OC,.,.,.,42,.,.,.
CCOC(=O)/C(=N/Nc1ccccc1)c1csc(Nc2ccccc2)n1,.,.,.,48,.,.,.
COc1cccc(-c2nnc(SCN3C(=O)c4ccccc4C3=O)n2C)c1,.,.,.,42,.,.,33
Cc1ccc2c(C)c(C(=O)N3CCN(Cc4ccc5c(c4)OCO5)CC3)oc2c1C,.,.,.,47,.,.,.
FC(F)(F)c1nc2ccccc2c2nc3ccccc3n12,.,.,.,41,.,.,.
CC(C)(C)OC(=O)CN1C(=O)S/C(=C\c2ccc(-c3cccc(C(=O)O)c3)o2)C1=O,.,.,/,.,.,.,/
Cn1nnc(NC(=S)NC(=O)c2cccc3c(Br)cccc23)n1,.,.,.,51,.,.,.
Cc1cc(C)c(OCC(=O)NCC2CCCO2)c(C)c1 (centres undefined),.,.,.,.,.,.,/
CC(=O)N1CCOc2ccc(S(=O)(=O)NCc3ccc(C)cc3)cc21,.,.,.,.,.,.,/
CC(C)(C)CC(C)(C)c1ccc(OCCOCC[N+](C)(C)Cc2ccccc2)cc1,/,.,.,42,.,.,.
CCC(=O)c1coc2ccc(O)cc12,/,.,.,.,.,.,/
SMILES,NALP1 yeast inh,TIM10 inh,V-ATPase pHluor,tim10-1 inh,tim23-1 inh,NLRP3 yeast inh,tim10-1 confirm
N/C(=N\OC(=O)c1cccs1)c1cccnc1,.,.,.,.,.,.,/
CCCn1c2ccc(C)cc2c2n[nH]c(=S)nc21,.,.,.,46,.,.,.
Cc1ccc2nc(NC(=O)C3CCN(S(=O)(=O)c4cccs4)CC3)sc2c1,.,.,.,41.9,.,.,.
Cc1cccc(-n2nc(C(=O)c3ccco3)cc(-c3nc4ccccc4[nH]3)c2=N)c1,.,.,.,50.5,.,.,.
O/N=C(\c1ccccc1)c1nccc2ccccc12,.,.,.,.,.,.,/
CC(=O)Nc1ccc(OS(=O)(=O)c2c(C)cc(C)cc2C)cc1,.,.,.,46.4,.,.,31.1
CC1CCC(NC(=O)c2cc3c(=O)n(C)c4ccccc4c3n2C)CC1 (centres undefined),.,.,.,40.1,.,.,.
Fc1ccc(CNC(=S)Nc2cccc(C(F)(F)F)c2)cc1,.,.,.,51,.,.,43
COc1ccc(NC(=O)c2ccc(Cl)c(S(=O)(=O)N3CCc4ccccc4C3)c2)cn1,.,.,.,47,.,.,.
CC(C)(C)C(=O)[C@@H]1[C@@H]2C(=O)N(C3CCCCC3)C(=O)[C@@H]2[C@H]2c3ccccc3C=CN12,.,.,.,40.5,.,.,.
O=C(Nc1cccnc1)c1cn(-c2ccccc2)nc1-c1cccs1,.,.,.,43,.,.,43
O=C(Nc1ccc(S(=O)(=O)N2CCCCC2)cc1)C1CC(=O)N(c2ccccc2)C1 (centres undefined),.,.,.,.,.,.,/
O=C(NC1CC1)c1sc2ccccc2c1Cl,.,.,.,.,.,.,/
O=C(CSc1ccc(Cl)cc1)NNC(=O)c1ccco1,.,.,.,.,.,.,/
Cc1ccc(N2C(=O)CC(Sc3cccs3)C2=O)cc1 (centres undefined),.,.,.,45.0,.,.,48.6
O=C(CCN1C(=O)/C(=C/c2ccccc2)SC1=S)N1CCCCCC1,.,.,.,44,.,.,36
CC(c1ccccc1)C(CC(=O)O)C(=O)Nc1ccc(Cl)c(Cl)c1 (centres undefined),.,.,.,.,.,.,/
CCc1cc(C(=O)Nc2cc(S(=O)(=O)N(CC)CC)ccc2N2CCOCC2)sc1C,/,.,.,.,.,.,/
Cc1cc(Nc2cccc(Cl)c2)nc(NCc2ccccc2)n1,.,.,.,44.8,.,.,.
CC(C)NC(=O)Nc1ccc(Br)cc1Cl,.,.,.,.,.,.,/
O=C(CCCn1nnnc1CN1CCOCC1)N1CCN(c2ccccc2F)CC1,.,.,.,.,.,.,/
Cc1ccc(S(=O)(=O)NCCC(=O)N2CCOCC2)cc1C,/,.,.,.,.,.,/
COc1ccc(-c2n[nH]c(C)c2-c2ccc(Cl)cc2)c(O)c1,.,.,.,.,.,.,/
O=[N+]([O-])c1ccc(/C=N/N=C/c2ccc([N+](=O)[O-])o2)o1,.,/,.,/,/,/,/
Cc1cccc(C)c1N1CCN(C(=O)Cn2cncn2)CC1,.,.,.,.,.,.,/
CCc1nc(C)cn1S(=O)(=O)c1cc(Br)c(C)cc1OC,/,.,.,43.6,.,.,.
CCN(CC)S(=O)(=O)c1ccc(C(=O)NCc2n[nH]c(=S)n2-c2ccc(Cl)c(Cl)c2)cc1,.,.,/,.,.,.,/
CC[n+]1c(/C=C2/C=C(C)CC(C)C2)sc2ccccc21 (centres undefined),.,.,.,48,.,.,.
